According to PubChem BioAssay AID1159580 (chemical genetic matrix, 2015):
Hit rate of the full screen: of about 5,500 compounds, about 2,000 (36%) were called active. Not shown: some 18% with an inconclusive outcome. Cut-off read from the data, not from the text of the source: active = normalized growth mostly below about 0.91 (no sharp cut-off); inconclusive = no clear call, values can overlap the other calls; inactive = mostly above about 0.92. The list shows a part of the results.

Test: chemical genetic growth profiling, strain panel (AID 1159580);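 note: tested at 20 µM; growth read once vehicle control cultures reached saturation at 30 °C; 1 = growth at the plate median or of vehicle wells; lower values mean less growth of the strain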
Conditions: growth OD

Measured: normalized growth

CC(=O)NCCCCCC(=O)O
inactive: S. cerevisiae deletion strains, locus YJL187C, strain SWE1, hits give low values 1.01 | S. cerevisiae deletion strains, locus YJR043C, strain POL32, hits give low values 1.01 | S. cerevisiae deletion strains, locus YJR075W, strain HOC1, hits give low values 1.02 | S. cerevisiae deletion strains, locus YKL009W, strain mrt4, hits give low values 0.997 | S. cerevisiae deletion strains, locus YKL068W, hits give low values 0.994 | S. cerevisiae deletion strains, locus YKL085W, strain MDH1 (second series), hits give low values 0.989 | S. cerevisiae deletion strains, locus YKL085W, strain MDH1, hits give low values 0.989 | S. cerevisiae deletion strains, locus YKL160W, strain elf1, hits give low values 1.03 | S. cerevisiae deletion strains, locus YKL190W, strain CNB1, hits give low values 1.01 | S. cerevisiae deletion strains, locus YKR001C, strain vps1, hits give low values 1.01 | S. cerevisiae deletion strains, locus YKR026C, strain gcn3, hits give low values 0.963 | S. cerevisiae deletion strains, locus YKR091W, strain srl3, hits give low values 0.985 | S. cerevisiae deletion strains, locus YLL001W, strain dnm1, hits give low values 1.01 | S. cerevisiae deletion strains, locus YLL026W, hits give low values 1.01 | S. cerevisiae deletion strains, locus YLL041C, strain sdh2, hits give low values 0.994 | S. cerevisiae deletion strains, locus YLR027C, strain aat2, hits give low values 1.02 | S. cerevisiae deletion strains, locus YLR039C, strain RIC1, hits give low values 1.04 | S. cerevisiae deletion strains, locus YLR058C, strain SHM2, hits give low values 1.02 | S. cerevisiae deletion strains, locus YLR102C, strain apc9, hits give low values 0.989 | S. cerevisiae deletion strains, locus YLR221C, strain rsa3, hits give low values 1 | S. cerevisiae deletion strains, locus YLR258W, strain gsy2, hits give low values 0.992 | S. cerevisiae deletion strains, locus YLR262C, strain YPT6 (second series), hits give low values 1.02 | S. cerevisiae deletion strains, locus YLR262C, strain YPT6, hits give low values 1.07 | S. cerevisiae deletion strains, locus YLR268W, strain sec22, hits give low values 0.996 | S. cerevisiae deletion strains, locus YLR320W, strain mms22, hits give low values 1 | S. cerevisiae deletion strains, locus YLR330W, strain CHS5, hits give low values 1.01 | S. cerevisiae deletion strains, locus YLR342W, strain FKS1 (second series), hits give low values 1 | S. cerevisiae deletion strains, locus YLR342W, strain FKS1, hits give low values 0.982 | S. cerevisiae deletion strains, locus YLR357W, strain rsc2, hits give low values 1.01 | S. cerevisiae deletion strains, locus YLR370C, strain arc18, hits give low values 0.991 | S. cerevisiae deletion strains, locus YLR371W, strain rom2, hits give low values 0.983 | S. cerevisiae deletion strains, locus YLR384C, strain iki3, hits give low values 0.983 | S. cerevisiae deletion strains, locus YLR418C, strain cdc73, hits give low values 0.963 | S. cerevisiae deletion strains, locus YML016C, strain PPZ1, hits give low values 1.01 | S. cerevisiae deletion strains, locus YML032C, strain rad52, hits give low values 0.986 | S. cerevisiae deletion strains, locus YML120C, strain ndi1, hits give low values 1.01 | S. cerevisiae deletion strains, locus YML124C, strain tub3, hits give low values 0.989 | S. cerevisiae deletion strains, locus YMR058W, strain fet3, hits give low values 0.981 | S. cerevisiae deletion strains, locus YMR078C, strain ctf18, hits give low values 1 | S. cerevisiae deletion strains, locus YMR125W, strain sto1, hits give low values 0.986 | S. cerevisiae deletion strains, locus YMR129W, hits give low values 0.976 | S. cerevisiae deletion strains, locus YMR205C, strain PFK2, hits give low values 0.968 | S. cerevisiae deletion strains, locus YMR223W, strain ubp8, hits give low values 0.976 | S. cerevisiae deletion strains, locus YMR231W, strain pep5, hits give low values 0.978 | S. cerevisiae deletion strains, locus YMR307W, strain GAS1, hits give low values 1.01 | S. cerevisiae deletion strains, locus YNL067W, strain RPL9B, hits give low values 1.02 | S. cerevisiae deletion strains, locus YNL071W, strain lat1, hits give low values 0.989 | S. cerevisiae deletion strains, locus YNL209W, strain ssb2, hits give low values 0.994 | S. cerevisiae deletion strains, locus YNL233W, strain BNI4, hits give low values 1.03 | S. cerevisiae deletion strains, locus YNL248C, strain rpa49, hits give low values 1.01 | S. cerevisiae deletion strains, locus YNL250W, strain rad50, hits give low values 0.992 | S. cerevisiae deletion strains, locus YNL271C, strain bni1, hits give low values 0.971 | S. cerevisiae deletion strains, locus YNL298W, strain CLA4, hits give low values 0.986 | S. cerevisiae deletion strains, locus YNL307C, strain MCK1, hits give low values 0.988 | S. cerevisiae deletion strains, locus YNL322C, strain KRE1 (second series), hits give low values 0.995 | S. cerevisiae deletion strains, locus YNL322C, strain KRE1, hits give low values 1.01 | S. cerevisiae deletion strains, locus YNR049C, strain mso1, hits give low values 0.973 | S. cerevisiae deletion strains, locus YNR052C, strain pop2, hits give low values 0.995 | S. cerevisiae deletion strains, locus YOL006C, strain TOP1, hits give low values 1.09 | S. cerevisiae deletion strains, locus YOL012C, strain htz1 0.886 | S. cerevisiae deletion strains, locus YOL147C, strain pex11, hits give low values 0.988 | S. cerevisiae deletion strains, locus YOR001W, strain rrp6, hits give low values 1.04 | S. cerevisiae deletion strains, locus YOR061W, strain CKA2, hits give low values 1.02 | S. cerevisiae deletion strains, locus YOR069W, strain VPS5, hits give low values 1.01 | S. cerevisiae deletion strains, locus YOR070C, strain gyp1, hits give low values 0.994 | S. cerevisiae deletion strains, locus YOR080W, strain dia2, hits give low values 0.988 | S. cerevisiae deletion strains, locus YOR083W, strain WHI5, hits give low values 1.06 | S. cerevisiae deletion strains, locus YOR106W, strain vam3, hits give low values 1.01 | S. cerevisiae deletion strains, locus YOR136W, strain idh2, hits give low values 0.985 | S. cerevisiae deletion strains, locus YOR144C, strain elg1, hits give low values 0.978 | S. cerevisiae deletion strains, locus YOR184W, strain ser1, hits give low values 0.982 | S. cerevisiae deletion strains, locus YOR265W, strain rbl2, hits give low values 1.01 | S. cerevisiae deletion strains, locus YOR270C, strain vph1, hits give low values 0.968 | S. cerevisiae deletion strains, locus YOR290C, strain snf2, hits give low values 0.939 | S. cerevisiae deletion strains, locus YOR316C, strain cot1, hits give low values 0.987 | S. cerevisiae deletion strains, locus YPL051W, strain arl3, hits give low values 1.02 | S. cerevisiae deletion strains, locus YPL055C, strain LGE1, hits give low values 1.07 | S. cerevisiae deletion strains, locus YPL078C, strain atp4, hits give low values 1 | S. cerevisiae deletion strains, locus YPL106C, strain sse1, hits give low values 0.977 | S. cerevisiae deletion strains, locus YPL240C, strain hsp82, hits give low values 0.99 | S. cerevisiae deletion strains, locus YPR119W, strain clb2, hits give low values 0.993 | S. cerevisiae deletion strains, locus YPR141C, strain kar3, hits give low values 0.989 | S. cerevisiae deletion strains, locus YPR163C, strain tif3, hits give low values 0.98 | S. cerevisiae deletion strains, locus YPR167C, strain met16, hits give low values 0.977 | S. cerevisiae deletion strains, strain wtn01, hits give low values 0.976 | S. cerevisiae strains, strain wild type, hits give low values 1.01
